# Measured values published in the supplement of paper PMC8728848.
# Shown is part of a subset that was picked to be rich in the strongest signals.
# B1: XL-35 (Xenopus laevis) (protein)
# chain: MLVHILLLLVTGGLSQSCDPVVIVASKNMVKQLDCDKFRNCKEIKDSNEEAQDGIYTLTSPDGISYQTFCDMTTNGGGWTLVASVHENNMAGKCTIGDRWSSQQGNRADYPEGDGNWANYNTFGSAGGATSDDYKNPGYYDIEAYNLGVWHVPNKTPLSVWRNSSLQRYRTTDGILFKHGGNLFSLYRIYPVKYGIGSCSKDSGPTVPVVYDLGSANLTASFYSPGFRSQFTPGYIQFRPINTEKAALALCPGMKMESCNVEHVCIGGGGYFPEADPRQCGDFAAYDFNGYGTKKFNSAGIEITEAAVLLFYL
# Experiments:
# Experiment in all cases: glycan array binding signal (z-score within array); higher = stronger binding
# Settings in all cases: glycan notation: IUPAC condensed, linker removed
# [1] = target: Fuc(a1-2)Gal(b1-3)GalNAc(b1-4)[Neu5Ac(a2-3)]Gal(b1-4)Glc
# In short: (§1)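 The binding signal is a Z-score computed within each array and averaged over linkers. Arrays of the same protein sequence at different concentrations or buffers were also averaged together. Data originate from 3228 arrays in the Consortium for Functional Glycomics database, kept only where the protein sequence was available.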
# [2] = target: Fuc(a1-2)Gal(b1-3)GlcNAc6S
# In short: as §1
# [3] = target: Fuc(a1-2)Gal(b1-3)[Fuc(a1-4)]GlcNAc(b1-2)Man(a1-3)[Fuc(a1-2)Gal(b1-3)[Fuc(a1-4)]GlcNAc(b1-2)Man(a1-3)]Man(b1-4)GlcNAc(b1-4)GlcNAc
# In short: as §1
# Fuc(a1-2)Gal(b1-4)Glc6S = target: Fuc(a1-2)Gal(b1-4)Glc6S
# In short: as §1
# [4] = target: Fuc(a1-2)Gal(b1-4)GlcNAc(b1-2)[Fuc(a1-2)Gal(b1-4)GlcNAc(b1-4)]Man(a1-3)[Fuc(a1-2)Gal(b1-4)GlcNAc(b1-2)Man(a1-6)]Man(b1-4)GlcNAc(b1-4)GlcNAc
# In short: as §1
# Fuc(a1-2)GlcNAc = target: Fuc(a1-2)GlcNAc
# In short: as §1
# [5] = target: Fuc(a1-2)[Gal(a1-3)]Gal(b1-3)GalNAc(b1-3)Gal(a1-4)Gal(b1-4)Glc
# In short: as §1
# [6] = target: Fuc(a1-2)[Gal(a1-3)]Gal(b1-3)GlcNAc(b1-3)GalNAc
# In short: as §1
# [7] = target: Fuc(a1-2)[Gal(a1-3)]Gal(b1-4)[Fuc(a1-3)]GlcNAc
# In short: as §1
# [8] = target: Fuc(a1-2)[GalNAc(a1-3)]Gal(b1-4)[Fuc(a1-3)]GlcNAc(b1-3)GalNAc
# In short: as §1
# [9] = target: Fuc(a1-2)[GalNAc(a1-4)]Gal(b1-4)GlcNAc
# In short: as §1
# [10] = target: Fuc(a1-3)[Gal(b1-4)]GlcNAc(b1-3)Gal(b1-3)[Fuc(a1-4)]GlcNAc
# In short: as §1
# [11] = target: Fuc(a1-3)[GalNAc(b1-4)]GlcNAc
# In short: as §1
# Gal(a1-3)Gal(b1-3)Glc = target: Gal(a1-3)Gal(b1-3)Glc
# In short: as §1
# [12] = target: Gal(a1-3)Gal(b1-4)GlcNAc(b1-2)Man(a1-3)[Gal(a1-3)Gal(b1-4)GlcNAc(b1-2)Man(a1-6)]Man(b1-4)GlcNAc(b1-4)GlcNAc
# In short: as §1
# Gal(a1-3)GlcNAc = target: Gal(a1-3)GlcNAc
# In short: as §1
# [13] = target: Gal(b1-3)GalNAc(a1-3)[Fuc(a1-2)]Gal(b1-4)Glc
# In short: as §1
# [14] = target: Gal(b1-3)GalNAc(a1-3)[Fuc(a1-2)]Gal(b1-4)GlcNAc
# In short: as §1
# [15] = target: Gal(b1-3)GlcNAc(a1-6)Gal(b1-4)GlcNAc
# In short: as §1
# [16] = target: Gal(b1-3)GlcNAc(b1-3)Gal(b1-4)GlcNAc
# In short: as §1
# [17] = target: Gal(b1-3)[Neu5Ac(a2-6)]GlcNAc(b1-4)Gal(b1-4)Glc
# In short: as §1
# Gal(b1-4)GlcNAc = target: Gal(b1-4)GlcNAc
# In short: as §1
# [18] = target: Gal(b1-4)GlcNAc(b1-2)[Gal(b1-4)GlcNAc(b1-4)]Man(a1-3)[Gal(b1-4)GlcNAc(b1-2)[Gal(b1-4)GlcNAc(b1-6)]Man(a1-6)]Man(b1-4)GlcNAc(b1-4)GlcNAc
# In short: as §1
# [19] = target: Gal(b1-4)GlcNAc(b1-2)[Gal(b1-4)GlcNAc(b1-6)]Man(a1-6)[Gal(b1-4)GlcNAc(b1-2)Man(a1-3)]Man(b1-4)GlcNAc(b1-4)[Fuc(a1-6)]GlcNAc
# In short: as §1
# [20] = target: Gal(b1-4)GlcNAc(b1-2)[Gal(b1-4)GlcNAc(b1-6)]Man(a1-6)[GlcNAc(b1-4)][Gal(b1-4)GlcNAc(b1-2)Man(a1-3)]Man(b1-4)GlcNAc(b1-4)GlcNAc
# In short: as §1
# [21] = target: Gal3S(b1-4)[Fuc(a1-3)]Glc6S
# In short: as §1
# [22] = target: GalNAc(b1-3)Gal(a1-4)Gal(b1-4)GlcNAc(b1-3)Gal(b1-4)Glc
# In short: as §1
# [23] = target: GalNAc3S(b1-4)[Fuc(a1-3)]GlcNAc
# In short: as §1
# GalNAc4S6S(b1-4)GlcNAc = target: GalNAc4S6S(b1-4)GlcNAc
# In short: as §1
# [24] = target: Glc(a1-6)Glc(a1-6)Glc(a1-6)Glc
# In short: as §1
# [25] = target: GlcNAc(a1-4)Gal(b1-4)GlcNAc(b1-3)Gal(b1-4)[Fuc(a1-3)]GlcNAc(b1-3)Gal(b1-4)[Fuc(a1-3)]GlcNAc
# In short: as §1
# [26] = target: GlcNAc(b1-3)Gal(b1-4)GlcNAc(b1-2)[GlcNAc(b1-3)Gal(b1-4)GlcNAc(b1-6)]Man(a1-6)[GlcNAc(b1-3)Gal(b1-4)GlcNAc(b1-2)Man(a1-3)]Man(b1-4)GlcNAc(b1-4)GlcNAc
# In short: as §1
# [27] = target: GlcNAc(b1-3)Gal(b1-4)GlcNAc(b1-3)Gal(b1-4)GlcNAc(b1-3)Gal(b1-4)GlcNAc(b1-3)Gal(b1-4)GlcNAc(b1-2)[GlcNAc(b1-3)Gal(b1-4)GlcNAc(b1-3)Gal(b1-4)GlcNAc(b1-3)Gal(b1-4)GlcNAc(b1-3)Gal(b1-4)GlcNAc(b1-6)]Man(a1-6)[GlcNAc(b1-3)Gal(b1-4)GlcNAc(b1-3)Gal(b1-4)GlcNAc(b1-3)Gal(b1-4)GlcNAc(b1-3)Gal(b1-4)GlcNAc(b1-2)Man(a1-3)]Man(b1-4)GlcNAc(b1-4)[Fuc(a1-6)]GlcNAc
# In short: as §1
# [28] = target: GlcNAc(b1-3)[GlcNAc(b1-6)]Gal(b1-4)GlcNAc
# In short: as §1
# [29] = target: GlcNAc(b1-3)[GlcNAc(b1-6)]GlcNAc
# In short: as §1
# [30] = target: GlcNAc(b1-4)Gal(b1-4)GlcNAc
# In short: as §1
# [31] = target: Man(a1-2)Man(a1-3)[Man(a1-2)Man(a1-6)]Man(a1-6)[Man(a1-2)Man(a1-2)Man(a1-3)]Man(b1-4)GlcNAc(b1-4)GlcNAc
# In short: as §1
# [32] = target: Man(a1-2)Man(a1-3)[Man(a1-3)[Man(a1-6)]Man(a1-6)]Man(b1-4)GlcNAc(b1-4)GlcNAc
# In short: as §1
# [33] = target: Man(a1-2)Man(a1-3)[Man(a1-6)]Man(a1-6)[Man(a1-2)Man(a1-3)]Man(b1-4)GlcNAc(b1-4)GlcNAc
# In short: as §1
# [34] = target: Man(a1-3)[Man(a1-6)]Man(a1-6)[Man(a1-3)]Man(b1-4)GlcNAc(b1-4)GlcNAc
# In short: as §1
# [35] = target: Neu5Ac(a2-3)Gal(b1-4)GlcNAc(b1-3)Gal(b1-4)GlcNAc(b1-3)Gal(b1-4)GlcNAc(b1-2)Man(a1-3)[Neu5Ac(a2-3)Gal(b1-4)GlcNAc(b1-3)Gal(b1-4)GlcNAc(b1-3)Gal(b1-4)GlcNAc(b1-2)Man(a1-6)]GalNAc
# In short: as §1
# [36] = target: Neu5Ac(a2-3)Gal(b1-4)GlcNAc(b1-6)[Neu5Ac(a2-3)Gal(b1-3)]GalNAc
# In short: as §1
# [37] = target: Neu5Ac(a2-3)Gal(b1-4)[Fuc(a1-3)]GlcNAc
# In short: as §1
# [38] = target: Neu5Ac(a2-3)Gal(b1-4)[Fuc(a1-3)]GlcNAc(b1-3)GalNAc
# In short: as §1
# [39] = target: Neu5Ac(a2-3)Gal6S(b1-4)[Fuc(a1-3)]GlcNAc
# In short: as §1
# Neu5Ac(a2-6)Gal = target: Neu5Ac(a2-6)Gal
# In short: as §1
# [40] = target: Neu5Ac(a2-6)Gal(b1-4)GlcNAc(b1-2)Man(a1-6)Man(b1-4)GlcNAc(b1-4)GlcNAc
# In short: as §1
# [41] = target: Neu5Ac(a2-6)Gal(b1-4)GlcNAc(b1-2)Man(a1-6)[Gal(b1-4)GlcNAc(b1-2)Man(a1-3)]Man(b1-4)GlcNAc(b1-4)GlcNAc
# In short: as §1
# [42] = target: Neu5Ac(a2-6)Gal(b1-4)GlcNAc(b1-2)Man(a1-6)[GlcNAc(b1-2)Man(a1-3)]Man(b1-4)GlcNAc(b1-4)GlcNAc
# In short: as §1
# [43] = target: Neu5Ac(a2-6)Gal(b1-4)GlcNAc(b1-6)GalNAc
# In short: as §1
# [44] = target: Neu5Ac(a2-6)Gal(b1-4)GlcNAc(b1-6)[Gal(b1-3)]GalNAc
# In short: as §1
# Neu5Ac(a2-8)Neu5Ac = target: Neu5Ac(a2-8)Neu5Ac
# In short: as §1
# [45] = target: Neu5Gc(a2-3)Gal(b1-3)GlcNAc
# In short: as §1
binder,measurement,setting,value
B1,glycan array binding signal (z-score),[1],-0.108
same,glycan array binding signal (z-score),[2],-0.184
same,glycan array binding signal (z-score),[3],-0.215
same,glycan array binding signal (z-score),Fuc(a1-2)Gal(b1-4)Glc6S,0.014
same,glycan array binding signal (z-score),[4],0.358
same,glycan array binding signal (z-score),Fuc(a1-2)GlcNAc,-0.021
same,glycan array binding signal (z-score),[5],-0.322
same,glycan array binding signal (z-score),[6],-0.477
same,glycan array binding signal (z-score),[7],-0.202
same,glycan array binding signal (z-score),[8],20.3
same,glycan array binding signal (z-score),[9],-0.131
same,glycan array binding signal (z-score),[10],-0.053
same,glycan array binding signal (z-score),[11],6.12
same,glycan array binding signal (z-score),Gal(a1-3)Gal(b1-3)Glc,2.36
same,glycan array binding signal (z-score),[12],0.152
same,glycan array binding signal (z-score),Gal(a1-3)GlcNAc,15.9
same,glycan array binding signal (z-score),[13],-0.227
same,glycan array binding signal (z-score),[14],-0.337
same,glycan array binding signal (z-score),[15],-0.171
same,glycan array binding signal (z-score),[16],-0.474
same,glycan array binding signal (z-score),[17],0.794
same,glycan array binding signal (z-score),Gal(b1-4)GlcNAc,-0.066
same,glycan array binding signal (z-score),[18],0.777
same,glycan array binding signal (z-score),[19],0.078
same,glycan array binding signal (z-score),[20],-0.452
same,glycan array binding signal (z-score),[21],0.818
same,glycan array binding signal (z-score),[22],-0.027
same,glycan array binding signal (z-score),[23],-0.078
same,glycan array binding signal (z-score),GalNAc4S6S(b1-4)GlcNAc,0.078
same,glycan array binding signal (z-score),[24],0.158
same,glycan array binding signal (z-score),[25],1.05
same,glycan array binding signal (z-score),[26],0.95
same,glycan array binding signal (z-score),[27],0.094
same,glycan array binding signal (z-score),[28],-0.01
same,glycan array binding signal (z-score),[29],-0.058
same,glycan array binding signal (z-score),[30],4.54
same,glycan array binding signal (z-score),[31],-0.156
same,glycan array binding signal (z-score),[32],-0.086
same,glycan array binding signal (z-score),[33],-0.092
same,glycan array binding signal (z-score),[34],0.065
same,glycan array binding signal (z-score),[35],0.335
same,glycan array binding signal (z-score),[36],-0.518
same,glycan array binding signal (z-score),[37],-0.21
same,glycan array binding signal (z-score),[38],0.775
same,glycan array binding signal (z-score),[39],-0.241
same,glycan array binding signal (z-score),Neu5Ac(a2-6)Gal,-0.04
same,glycan array binding signal (z-score),[40],-0.2
same,glycan array binding signal (z-score),[41],-0.115
same,glycan array binding signal (z-score),[42],0.009
same,glycan array binding signal (z-score),[43],-0.112
same,glycan array binding signal (z-score),[44],0.356
same,glycan array binding signal (z-score),Neu5Ac(a2-8)Neu5Ac,-0.216
same,glycan array binding signal (z-score),[45],-0.235
